Measurements taken from PubChem BioAssay (NCI).
This is part of a sample that, as a whole, favours compounds with a hit. Of some 83,000 tested, about 20% had one in any assay.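 Step 1: grow cells in 96-well plates. Step 2: add test compound at a single concentration. Step 3: incubate 48 h. Step 4: record percent growth.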 Activity calls are given as the source filed them. Rule for the calls: active = growth percent below 10; inactive = the rest.

Tests used:
Assay in all cases: NCI-60 one-dose screen, 48 h (100 = growth as untreated, 0 = no growth, -100 = all killed)
Details in all cases: 10 µM unless noted
NCI-H23 lung = system: NCI-H23 lung
NCI-H226 lung = system: NCI-H226 lung
NCI-H322M lung = system: NCI-H322M lung
HOP-62 NSCLC = system: HOP-62 NSCLC
NCI-H460 lung = system: NCI-H460 lung
HOP-92 NSCLC = system: HOP-92 NSCLC
NCI-H522 lung = system: NCI-H522 lung
A549/ATCC NSCLC = system: A549/ATCC NSCLC
786-0 renal = system: 786-0 renal
COLO 205 colon = system: COLO 205 colon
DU-145 prostate = system: DU-145 prostate
K-562 leukemia = system: K-562 leukemia
MALME-3M melanoma = system: MALME-3M melanoma
MDA-MB-231 breast = system: MDA-MB-231 breast
RXF 393 renal = system: RXF 393 renal
SF-268 CNS = system: SF-268 CNS
SF-295 CNS = system: SF-295 CNS
SF-539 CNS = system: SF-539 CNS
UACC-257 melanoma = system: UACC-257 melanoma
M14 melanoma = system: M14 melanoma

Measured: growth

CCOP(=O)(NC[C@H]1O[C@](O)(CO)[C@@H](O)[C@@H]1O)OCC
inactive: NCI-H23 lung 97.4% | NCI-H226 lung 75.9% | NCI-H322M lung 112% | HOP-62 NSCLC 91% | NCI-H460 lung 105% | HOP-92 NSCLC 93.1% | NCI-H522 lung 88.3% | A549/ATCC NSCLC 96.6% | 786-0 renal 99.8% | COLO 205 colon 102% | DU-145 prostate 105% | K-562 leukemia 97.5% | MALME-3M melanoma 89.1% | MDA-MB-231 breast 94.3% | RXF 393 renal 96.4% | SF-268 CNS 94.4% | SF-295 CNS 104% | SF-539 CNS 96.3% | UACC-257 melanoma 98.4% | M14 melanoma 93.1%

C/C(=C\c1ccn(-c2ccccc2N)n1)[C@@H]1C[C@@H]2O[C@]2(C)CCC[C@H](C)[C@H](O)[C@@H](C)C(=O)C(C)(C)[C@@H](O)CC(=O)O1
active: COLO 205 colon -4.12% | DU-145 prostate -17.8% | RXF 393 renal -3.76% | SF-539 CNS -12% | M14 melanoma 2.49%
inactive: NCI-H23 lung 20.4% | NCI-H226 lung 33.8% | NCI-H322M lung 16.6% | HOP-62 NSCLC 41.7% | NCI-H460 lung 14.9% | HOP-92 NSCLC 77.4% | NCI-H522 lung 11.7% | A549/ATCC NSCLC 24.8% | 786-0 renal 17.8% | K-562 leukemia 14.6% | MALME-3M melanoma 41.7% | MDA-MB-231 breast 21.9% | SF-268 CNS 30.3% | SF-295 CNS 13.8% | UACC-257 melanoma 62.3%

CN1CC(=O)N(O)C1(C)c1cccnc1 (stereo not given)
inactive: NCI-H23 lung 104% | NCI-H226 lung 94.7% | NCI-H322M lung 98.7% | HOP-62 NSCLC 95.6% | NCI-H460 lung 105% | HOP-92 NSCLC 116% | NCI-H522 lung 95.2% | A549/ATCC NSCLC 101% | 786-0 renal 99.5% | COLO 205 colon 111% | DU-145 prostate 115% | K-562 leukemia 99.4% | MALME-3M melanoma 102% | MDA-MB-231 breast 113% | RXF 393 renal 106% | SF-268 CNS 106% | SF-295 CNS 96.4% | SF-539 CNS 98.3% | UACC-257 melanoma 98.9% | M14 melanoma 105%

CCN(CCO)C(Cc1ccccc1)c1ccccc1 (stereo not given)
inactive: NCI-H23 lung 93.1% | NCI-H226 lung 101% | NCI-H322M lung 106% | HOP-62 NSCLC 96.5% | NCI-H460 lung 104% | HOP-92 NSCLC 100% | NCI-H522 lung 87.9% | A549/ATCC NSCLC 103% | 786-0 renal 105% | COLO 205 colon 102% | DU-145 prostate 105% | K-562 leukemia 107% | MALME-3M melanoma 96.5% | MDA-MB-231 breast 101% | RXF 393 renal 106% | SF-268 CNS 101% | SF-295 CNS 95.5% | SF-539 CNS 106% | UACC-257 melanoma 114% | M14 melanoma 89%

COC(=O)[C@@H](C)C[C@H](Cc1ccccc1)NC(=O)c1csc([C@@H](C[C@H](C(C)C)N(C)C(=O)[C@@H](NC(=O)[C@H]2CCCCN2C)C(C(F)(F)F)C(F)(F)F)OC(C)=O)n1
active: NCI-H460 lung 5.59% | NCI-H522 lung -8.2% | 786-0 renal -5.39% | COLO 205 colon -50.6% | K-562 leukemia 8.83% | MDA-MB-231 breast 6.65% | SF-295 CNS 9.85% | SF-539 CNS -11.1% | M14 melanoma -20.3%
inactive: NCI-H23 lung 44.8% | NCI-H226 lung 56.7% | NCI-H322M lung 37% | HOP-62 NSCLC 15.1% | HOP-92 NSCLC 12.4% | A549/ATCC NSCLC 12.8% | DU-145 prostate 11.4% | MALME-3M melanoma 65.8% | RXF 393 renal 46% | SF-268 CNS 18.3% | UACC-257 melanoma 52.4%

C[C@]12CCc3sc(NCCc4ccccc4)nc3C1=CC[C@@H]1[C@@H]2CC[C@]2(C)C(=O)CC[C@@H]12
active: 786-0 renal 4.36% | K-562 leukemia 5.14%
inactive: NCI-H23 lung 66.6% | NCI-H226 lung 84.1% | NCI-H322M lung 91.9% | HOP-62 NSCLC 102% | NCI-H460 lung 72.8% | HOP-92 NSCLC 66.4% | NCI-H522 lung 44.1% | A549/ATCC NSCLC 87.8% | COLO 205 colon 90.6% | DU-145 prostate 33.9% | MALME-3M melanoma 73.3% | MDA-MB-231 breast 83.1% | RXF 393 renal 20% | SF-268 CNS 83.9% | SF-295 CNS 68.4% | SF-539 CNS 64.8% | UACC-257 melanoma 87.4% | M14 melanoma 85.4%

CCCOC(=O)N[C@H]1CCc2c(Br)c(OC)c(OC)c(OC)c2-c2ccc(SC)c(=O)cc21
inactive: NCI-H23 lung 26.9% | NCI-H226 lung 15.4% | NCI-H322M lung 34.6% | HOP-62 NSCLC 41.1% | A549/ATCC NSCLC 18.2% | K-562 leukemia 10.1% | MALME-3M melanoma 38.4% | RXF 393 renal 13.8% | SF-268 CNS 17.8% | UACC-257 melanoma 64.5%
active: NCI-H460 lung -18.1% | HOP-92 NSCLC -3.98% | NCI-H522 lung 8.5% | 786-0 renal 1.42% | COLO 205 colon -31.9% | DU-145 prostate -15.7% | MDA-MB-231 breast -13.4% | SF-295 CNS 5.54% | SF-539 CNS 0.697% | M14 melanoma -26.3%

CSc1nc(Cl)cc(N2CC2)n1
inactive: NCI-H23 lung 103% | NCI-H226 lung 108% | NCI-H322M lung 128% | HOP-62 NSCLC 103% | NCI-H460 lung 105% | HOP-92 NSCLC 93% | NCI-H522 lung 126% | A549/ATCC NSCLC 102% | 786-0 renal 104% | COLO 205 colon 139% | DU-145 prostate 110% | K-562 leukemia 120% | MALME-3M melanoma 105% | MDA-MB-231 breast 106% | RXF 393 renal 111% | SF-268 CNS 99.1% | SF-295 CNS 115% | SF-539 CNS 98.8% | UACC-257 melanoma 107% | M14 melanoma 114%
